# Among all 190,000 compounds or so, about 1,300 (0.68%) were called active. This is one part of a sample in which actives are shown more often than they occur. No stated cut-off is given here; in the data, active means inhibition above about 50%; inactive means the rest.
# Target: Mannose-6-phosphate isomerase (Homo sapiens) (UniProt P34949)
# Assay: MPI inhibition at elevated mannose 6-phosphate – biochemical, fluorescence intensity, high mannose 6-phosphate, primary screen (AID 1220)
# Conditions: recombinant PMI enzyme, coupled fluorescence intensity; at 20 µM; hits give high values
# Mannose-6-phosphate isomerase (Homo sapiens), sequence (P34949 whole entry, looked up): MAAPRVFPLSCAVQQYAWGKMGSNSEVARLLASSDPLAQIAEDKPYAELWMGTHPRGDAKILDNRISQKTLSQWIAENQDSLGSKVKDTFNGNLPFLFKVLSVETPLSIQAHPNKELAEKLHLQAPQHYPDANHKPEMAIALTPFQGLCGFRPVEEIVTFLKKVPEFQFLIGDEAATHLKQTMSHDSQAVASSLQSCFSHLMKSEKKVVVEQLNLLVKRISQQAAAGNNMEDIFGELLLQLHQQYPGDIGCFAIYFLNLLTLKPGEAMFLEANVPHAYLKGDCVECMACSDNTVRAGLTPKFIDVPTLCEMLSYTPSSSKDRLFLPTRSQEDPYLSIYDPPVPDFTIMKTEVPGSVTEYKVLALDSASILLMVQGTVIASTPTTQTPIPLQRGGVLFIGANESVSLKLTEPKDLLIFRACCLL
row,Compound,inhibition
1,NS(=O)(=O)c1ccc(CCNC(=O)NC2(C(F)(F)F)Oc3ccccc3O2)cc1,-9.2% (inactive)
2,OCc1ccnc2c(O)cccc12,59.6% (active)
3,COc1ccc(C(=O)NC(=S)NNC(=O)c2ccc(NC(=O)C(C)C)cc2)cc1,-10.9% (inactive)
4,CC(=Nc1ccccc1)C1=C(O)CSC1=O,-2.7% (inactive)
5,COc1ccc(Cc2n[nH]c(=S)n2C)cc1Br,0.8% (inactive)
6,COc1cc2c(cc1NCc1ccc3c(c1)OCO3)oc1ccccc12,32.3% (inactive)
7,O=C1C2C3C=CC(C3)C2C(=O)N1CNc1ccc(O)cc1 (stereo not given),58.4% (active)
8,COC(=O)/C=C1/N/C(=N\c2nc(C)cc(C)n2)N(c2ccccc2)C1=O,13.3% (inactive)
9,CN1CCc2c(C#N)c(N3CCCCC3)nc(NCc3ccccc3)c2C1,53% (active)
10,COc1ccc2c(c1)-c1nc(NC(=O)c3cccs3)sc1CC2,-22.3% (inactive)
11,Cc1ccc(C(NC(=O)C(C)C)c2cc([N+](=O)[O-])c3cccnc3c2O)cc1 (stereo not given),53.9% (active)
12,O=C(Nc1ccc2nsnc2c1)N1CCCCC1,24.1% (inactive)
13,CCOP(=O)(CC(C(C)=O)C(O)c1ccccc1)OCC (stereo not given),11.7% (inactive)
14,COc1ccc(CNC(=O)C(OC(=O)c2nsc(Cl)c2Cl)C(C)C)cc1 (stereo not given),14.4% (inactive)
15,C=C1c2ccccc2NC(=S)N1Cc1ccc2c(c1)OCO2,-15.3% (inactive)
16,CCN1CC=C2C(C#N)=C(N)C(C#N)(C#N)C(CCc3ccccc3)C2C1 (stereo not given),52.5% (active)
17,Cc1ccc(OS(=O)Nc2cccc3nccnc23)cc1 (stereo not given),5.5% (inactive)
18,Cc1nc(SCC2(C)CC2(Cl)Cl)n[nH]1 (stereo not given),-3.1% (inactive)
19,COc1ccc(CCN2CC(C#N)=C3c4cc(OC)c(OC)cc4CCN3C2)cc1OC,21.4% (inactive)
20,Cn1cc(Br)c(C(=O)NN2C(=O)C3C4C=CC(C5CC45)C3C2=O)n1 (stereo not given),2.3% (inactive)
21,C=CCOn1c(=O)c(-c2ccccc2)[n+]([O-])c2ccccc21,12% (inactive)
22,Cc1nn(-c2ccccc2)c2c1C1(C(=O)N(C(C)C)c3ccccc31)C(C#N)=C(N)O2 (stereo not given),24.1% (inactive)

row,Compound,inhibition
1,CCOC(=O)N1CCC(NC(=O)C2CCCN(c3nc4ccccc4o3)C2)CC1 (stereo not given),3.2% (inactive)
2,C=CCOc1c(Cl)cc(CNc2ccc(N(C)C)cc2)cc1OC,54% (active)
3,COc1ccc(/C(O)=C2/C(=O)C(=O)N(CC3CCCO3)C2c2ccc(O)c(OC)c2)cc1 (stereo not given),5.8% (inactive)
4,CC1=C(C#N)C(=O)NC(=O)/C1=C\c1ccc(-c2cc(C)c(C)cc2[N+](=O)[O-])o1,52.8% (active)
5,Cc1cc[n+](-c2nc3ccccc3nc2C(=C=[N-])C#N)cc1,51.9% (active)
6,CN1C(=O)/C(=C/C=C2\SCCN2C)SC1=S,29.3% (inactive)
7,COc1ccc(NC(=O)/C(N=Nc2cc(S(=O)(=O)Nc3ccc(OC)cc3)ccc2OC)=C(\C)O)cc1,-1% (inactive)
8,COc1ccc(C(=O)CCNc2ccc(C)c(Cl)c2)cc1,0.5% (inactive)
9,CCCCn1c2nc3ccccc3nc2c2c(=N)oc(C)nc21,30.1% (inactive)
10,Cc1c(NC(=O)C2CCCCN2S(=O)(=O)c2ccc(Cl)cc2)c(=O)n(-c2ccccc2)n1C (stereo not given),4.8% (inactive)
11,O=C(CCc1ccccc1)NNc1cc(N2CCCCC2)nc(N2CCCCC2)n1,53.4% (active)
12,COc1cc(C2Nc3ccc4ncccc4c3C3=C2C(=O)CCC3)cc(OC)c1O (stereo not given),42.6% (inactive)
13,CCc1sc(C(=O)NCCc2ccc(S(N)(=O)=O)cc2)cc1Br,7.3% (inactive)
14,COc1ccc(NC(=O)CC2C(=O)N(CCc3ccccc3)C(=S)N2Cc2cccnc2)cc1 (stereo not given),-8.8% (inactive)
15,CCCSc1cc(=O)n(-c2ccc(F)cc2)nc1C(=O)OCC,-6% (inactive)
16,COC(=O)c1ccc(Sc2ccc(C)cc2)c(N)c1,9.7% (inactive)
17,COCc1nnc(NC(=O)c2ccccc2[N+](=O)[O-])s1,-1.2% (inactive)
18,COc1ccc(/C=C(/NC(=O)c2ccccc2)C(=O)N/N=C/c2ccc3c(c2)OCO3)cc1OC,-10.4% (inactive)
19,CNCC(O)COc1cccc(OC)c1 (stereo not given),9.8% (inactive)
20,O=[N+]([O-])c1cc(-c2ccc(C(=S)N3CCOCC3)o2)ccc1Cl,61% (active)
21,O=C(CCCCn1c(=O)c2ccccc2n(CC(=O)Nc2cccc(F)c2)c1=O)NCc1ccco1,9.4% (inactive)
22,COc1ccc(S(=O)(=O)Nc2cc3c4c(oc3c3ccccc23)CCCC4=O)cc1,14.6% (inactive)

row,Compound,inhibition
1,O=S(=O)(O/N=C1\CCCc2ccccc21)c1ccccc1,-10.1% (inactive)
2,Cc1cc(C)c(S(=O)(=O)Nc2ccc(O)c(Sc3ncn[nH]3)c2)c(C)c1,13.7% (inactive)
3,CC1=C(C)/C(=N/OC(=O)c2cccc([N+](=O)[O-])c2)C=CC1=O,13.4% (inactive)
4,Cc1ccc(C(=O)NCc2ccccc2)cc1Br,12.6% (inactive)
5,COc1ccc(Oc2coc3cc(OC(=O)/C=C/c4ccccc4)ccc3c2=O)cc1,6.5% (inactive)
6,CCN=c1scc(C)n1/N=C/c1ccsc1,2.6% (inactive)
7,Cc1ccc(S(=O)(=O)O/N=C2\CCCc3ccccc32)cc1,-0.1% (inactive)
8,Cc1c2c(nc3c(C(=O)NC4CC4)cnn13)CCCC2,-0.9% (inactive)
9,O=C1CN(C(=O)c2cccs2)c2ccccc2N1,3.1% (inactive)
10,COc1ccc(C(=O)CCN2CCN(c3ccccc3F)CC2)cc1,17.7% (inactive)
11,Cc1nn(CCc2nn[nH]n2)c2nc(-c3ccc(Br)cc3)cc(C(F)(F)F)c12,4.9% (inactive)
12,Cc1[nH]c2ccccc2c1/C=N/NC(=O)Nc1ccccc1,-7.2% (inactive)
13,CCCCN(CC)CCNC(=O)CCC(=O)Nc1ccc2nc(N3CCN(C)CC3)cc(C)c2c1,58.2% (active)
14,CN(C)c1ccc(C(=S)N2CCN(C(=S)Nc3ccc(Cl)cc3)CC2)cc1,-7.1% (inactive)
15,CCOc1ccc(N(Cc2cc3cc(OC)ccc3[nH]c2=O)C(=O)C2CCCO2)cc1 (stereo not given),13.8% (inactive)
16,COC(=O)Cc1sc(-c2ccccn2)nc1-c1ccccc1,21.2% (inactive)
17,COc1ccc(CN2CCN(Cc3csc(C(C)=O)c3)CC2CCO)c(C)c1C (stereo not given),-1.9% (inactive)
18,Cc1ccc([N+](=O)[O-])c2cccnc12,13.6% (inactive)
19,Cc1cccc(OC(=O)CCN2C(=O)C3C4C=CC(C5CC45)C3C2=O)c1C (stereo not given),-6.4% (inactive)
20,N#Cc1ccsc1NC(=O)CN1CCN(c2ccccc2)CC1,7.6% (inactive)
21,O=c1c2ccccc2sn1-c1ccc(S(=O)(=O)N2CCCC2)cc1,5% (inactive)
